In the library only some 2.9% were active in any assay of this set; here they are far more common.
Mtb BioA inh: BioA (M. tuberculosis) enzyme inhibition; purified M. tuberculosis BioA enzyme, plate reader; inhibition, % at 9.99 µM; 0.096% of 360,000 active; AID 602481; in the data active = inhibition above about 40%; inconclusive = no clear call, values can overlap the other calls
FBA Mtb inh: inhibits M. tuberculosis FBA enzyme; P9WQA3; purified M. tuberculosis FBA, fluorescence read-out; inhibition, % at 1 µM; 2.3% of 360,000 active;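 note: 0% = vehicle and 100% = reference inhibitor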
Target sequence (P9WQA3 whole entry, looked up): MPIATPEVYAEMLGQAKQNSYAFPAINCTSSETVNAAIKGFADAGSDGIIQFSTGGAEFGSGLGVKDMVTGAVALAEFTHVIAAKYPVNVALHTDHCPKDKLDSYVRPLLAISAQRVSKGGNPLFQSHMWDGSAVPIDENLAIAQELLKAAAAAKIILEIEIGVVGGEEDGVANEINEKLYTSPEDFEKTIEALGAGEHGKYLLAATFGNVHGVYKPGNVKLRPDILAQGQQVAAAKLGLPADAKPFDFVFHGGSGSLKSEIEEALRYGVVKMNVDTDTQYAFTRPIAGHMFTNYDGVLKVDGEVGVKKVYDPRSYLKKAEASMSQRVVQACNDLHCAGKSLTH
GDH-TPI counter-1: inhibits GDH-TPI coupling enzymes, artifact for Mtb FBA screen | GDH-TPI coupled enzyme counterscreen, NADH absorbance | inhibition, % at 4.8 µM | 1.2% of 360,000 active | AID 588335; in the data active = inhibition above about 30%;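 note: 0% = DMSO wells and 100% = wells lacking the enzyme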
FadD28 FP inh: M. tuberculosis FadD28 bisubstrate binding inhibition. inhibition, % at 12.5 µM. FadD28 bisubstrate probe binding, fluorescence polarization. 0.22% of 360,000 active; in the data active = inhibition above about 8.5%, passing the limit was not always enough; inconclusive = no clear call, values can overlap the other calls
Mtb hypoxia rep: inhibitors of hypoxia-regulated fluorescent reporter in Mycobacterium tuberculosis; fluorescence inhibition, % (no concentration beside the values); M. tuberculosis hypoxia-regulated fluorescent reporter, fluorescence; 0.1% of 300,000 active; in the data active = fluorescence inhibition mostly above about 23%, no sharp cut-off; inactive = mostly below about 17%
Mtb FBA inh conf: Mtb FBA inhibition, confirmed; shares compounds with FBA Mtb inh; inhibition, % at 1 µM; purified M. tuberculosis FBA, fluorescence read-out; 78% of 5,600 active; AID 651616;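 note: 0% = vehicle wells and 100% = reference inhibitor wells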
GDH-TPI counter-2: counter-screen for M. tuberculosis FBA inhibitors: GDH-TPI coupled enzyme inhibition. shares compounds with FBA Mtb inh. GDH-TPI coupled enzyme counterscreen, fluorescence. inhibition, % at 1 µM. 81% of 5,600 active; in the data active = inhibition above about 10%
An asterisk follows results filed as active; ? = inconclusive; nt = no result shown; + = active, no number. Cut-off read from the data, not from the text of the source, unless noted: active = inhibition above about 27%; inactive = the rest.

SMILES | Mtb BioA inh | FBA Mtb inh | GDH-TPI counter-1 | FadD28 FP inh | Mtb hypoxia rep | Mtb FBA inh conf | GDH-TPI counter-2
Cc1ccc(S(=O)(=O)N=C(c2ccc(F)cc2)N2CCCC2)cc1 | nt | nt | nt | nt | 8 | nt | nt
O=C(NN=Cc1ccc(N2CCOCC2)s1)c1ccc(NS(=O)(=O)c2cccs2)cc1 | nt | nt | nt | nt | 12 | nt | nt
O=C(Nc1ccc(-c2nc3c(ccc4ccccc43)o2)cc1)c1ccco1 | -2 | 54* | 48* | -3 | 3 | 107* | 103*
Cc1cccc(N(CC(=O)NC2CCCCC2)C(=O)c2ccc(C)s2)c1 | 0 | -2 | 4 | -4 | 17 | nt | nt
CCCN1CCN(C(=O)Cn2nc(C)n3c(cc4c(OC)cccc43)c2=O)CC1 | 1 | 86* | -3 | -4 | nt | 169* | 113*
O=C(NCC[C@@H]1CC[C@@H](NC(=O)c2cccnc2)[C@@H](CO)O1)Nc1ccc(C(F)(F)F)cc1 | -2 | nt | nt | nt | nt | nt | nt
CC(=O)Nc1ccc(S(=O)(=O)NC(C)c2ccccc2)cc1 (stereo not given) | -1 | 31* | 2 | 0 | 9 | 123* | 95*
Cc1ccc(-c2cc3ccccc3nc2N)cc1 | 1 | 46* | -4 | nt | -20 | 88* | 80*
CCC(=O)N[C@H]1C=C[C@H](CC(=O)NCCN2CCCCC2)O[C@H]1CO | -2 | nt | nt | nt | nt | nt | nt
Cc1cc2nc(/C=C/c3nc4cc(C)c(C)cc4[nH]3)[nH]c2cc1C | -1 | 37* | 8 | -2 | nt | 150* | 85*
CSC1=NC(NCCCO)c2c(sc3c2CC(C)(C)OC3)N1 (stereo not given) | nt | 28* | 12 | -2 | -2 | 107* | 92*
C[C@H]1CN([C@@H](C)CO)S(=O)(=O)c2ccc(C#CC(C)(C)O)cc2O[C@@H]1CN(C)CC1CC1 | 2 | nt | nt | nt | nt | nt | nt
COC(=O)c1sc2ccccc2c1N | 0 | 79* | 1 | -3 | 9 | + | +
COc1cc(/C=N/NC(=O)c2ccc(Cn3cc([N+](=O)[O-])cn3)o2)cc(Br)c1O | 3 | -3 | 10 | 2 | nt | nt | nt
N=c1c(C(=O)NCc2ccco2)cc2c(=O)n3ccccc3nc2n1Cc1ccc(Cl)cc1 | 0 | 44* | 13 | -4 | 11 | 113* | 87*
O=C1c2cccc3cccc(c23)C(=O)N1Cc1cccnc1 | nt | 41* | 22 | -4 | 11 | 3 | 0
COC(=O)c1ccc(C(=O)OC)c(NC(=S)N2CCC(C)CC2)c1 | nt | 23 | 8 | 2 | 8 | nt | nt
CC1=CC=CN2CC(O)CN=C12 (stereo not given) | nt | 30* | 8 | -1 | -8 | + | +
Cc1ccc2cc3cc(C(=O)NCCCN4CCCCCC4)oc3nc2c1 | -3 | 75* | 25 | -7 | nt | 97* | 47*
COCC(C)NC(=O)CCS(=O)(=O)c1nc(-c2ccc(OC)cc2)cc(C(F)(F)F)n1 (stereo not given) | 0 | 78* | 36* | -7 | 13 | + | +
CCOC(=O)Nc1nnc(-c2cccc(OC)c2)s1 | -1 | 98* | 10 | 0 | -4 | + | 178*
CC(=O)N1CCC2(CC1)CC(=O)c1cc(OCC(=O)N3CCN(C)CC3)ccc1O2 | -1 | 59* | 16 | -2 | 3 | 56* | 47*
N#Cc1c(N2CCCCC2)nc(N)c2c(N)nc3c(c12)CC(c1ccccc1)O3 (stereo not given) | 2 | 30* | 16 | -2 | nt | 122* | 102*
CCCNC(=O)Nc1ccc2c(c1)C(=O)N(C)C[C@@H](OC)[C@H](C)CN(C(=O)C1CCOCC1)[C@@H](C)CO2 | 3 | nt | nt | nt | nt | nt | nt
CCc1sc(C(=O)Nc2ccc(NC(C)=O)cc2)cc1C | nt | 27* | 2 | 0 | 0 | 1 | 0
SMILES | Mtb BioA inh | FBA Mtb inh | GDH-TPI counter-1 | FadD28 FP inh | Mtb hypoxia rep | Mtb FBA inh conf | GDH-TPI counter-2
O=C(COC(=O)c1ccccc1)NCC1CCCO1 (stereo not given) | 0 | -4 | -3 | -3 | 18 | nt | nt
COc1ccc(N(C(=O)c2snc(C(N)=O)c2N)C(C(=O)NCc2ccccc2)c2ccc(O)cc2)cc1 (stereo not given) | -1 | -6 | -1 | -5 | 14 | nt | nt
CS(=O)(=O)c1ccc(-c2sc3cc4c(cc3c2C(=O)NN2CCOCC2)OCO4)cc1 | -3 | 48* | 37* | -1 | 0 | 104* | 85*
Clc1ccc(C=NNc2nn[nH]n2)cc1 | nt | nt | nt | nt | 0 | nt | nt
COc1ccc(-c2ccc3nnc(SCC(N)=O)n3n2)cc1 | nt | 29* | 19 | -5 | 13 | 85* | 60*
C[C@H](CO)N1C[C@H](C)[C@@H](CN(C)C(=O)Nc2ccc(F)cc2)Oc2cc(C#CC3(O)CCCC3)ccc2S1(=O)=O | 0 | nt | nt | nt | nt | nt | nt
Cc1ccc(NC(=O)c2sc3nc(N4CCOCC4)c4c(c3c2N)CCCC4)cc1 | 0 | 7 | 12 | -1 | nt | nt | nt
O=S(=O)(Nc1ccccc1)c1ccc(-c2cnc(C3CC3)o2)cc1 | 5 | 18 | 6 | 0 | 1 | nt | nt
Nc1nc(N)c2cc(Sc3ccc(Cl)cc3)ccc2n1 | -1 | 68* | 9 | -7 | nt | 64* | 59*
Cc1ccc(C(=O)Nn2c(O)c(C=C3N=c4ccccc4=N3)sc2=S)cc1 | -1 | -11 | 11 | 2 | 5 | nt | nt
O=C1OCc2nc3cc4c(cc3c(-c3ccc(F)cc3)c21)OCO4 | -1 | 73* | 13 | nt | 8 | 101* | 86*
CCN(C(=O)COC(=O)c1cc2ccccc2cc1OC)c1c(N)n(Cc2ccccc2)c(=O)[nH]c1=O | 1 | 39* | -4 | -4 | 4 | 102* | 70*
CN1CCc2c(sc3c2C(=O)NC(c2cccs2)N3)C1 (stereo not given) | -6 | 26 | 15 | 1 | 1 | nt | nt
C[C@@H]1CCCCO[C@@H](CN(C)C(=O)c2ccccc2)[C@H](C)CN([C@@H](C)CO)C(=O)c2cc(NC(=O)c3ccccc3)ccc2O1 | 0 | nt | nt | nt | nt | nt | nt
C[C@H](CO)N1C[C@H](C)[C@@H](CN(C)C(=O)NC2CCCCC2)OCCCC[C@H](C)Oc2ccc(NC(=O)Nc3ccccc3)cc2C1=O | 1 | nt | nt | nt | nt | nt | nt
CC(=NNC(=S)NCc1ccccc1)c1ccc(Br)cc1 | nt | nt | nt | nt | 10 | nt | nt
CCOC(=O)c1c(N)n(Cc2ccco2)c2nc3ccccc3nc12 | -3 | 77* | 15 | -3 | 0 | 198* | 172*
COc1ccc2oc(C(=O)OCC(=O)NCCc3ccccc3)c(C)c2c1 | -2 | 32* | 8 | 0 | 0 | 58* | 43*
Cc1cc(C)c2c(N=NN3CCCCC3)[nH]nc2n1 | nt | 2 | 12 | -3 | -6 | nt | nt
CC1=CC2=NC(=O)CC(C)(C(=O)N(CC(=O)NC3CCCC3)c3ccccc3F)N2C=C1 (stereo not given) | 0 | 47* | -8 | -5 | nt | 45* | 37*
CCCc1cc(=O)oc2cc(OCC(=O)NCC3CCC(C(=O)O)CC3)ccc12 (stereo not given) | 0 | 26 | 16 | -3 | nt | nt | nt
CCc1ccn2cc(-c3ccc4c(c3)OCO4)nc2c1 | 10 | 91* | 13 | -1 | 9 | 65* | 43*
CCOC(=O)N1CCN(C(=O)C(=O)NN=Cc2ccc(OC)cc2OC)CC1 | nt | nt | nt | nt | 1 | nt | nt

Bioassay records deposited in PubChem BioAssay by several laboratories.
